Experiment [1] deals with T1, Tyrosine-protein kinase receptor TYRO3 (Homo sapiens) (UniProt Q06418).
T1 sequence (whole entry): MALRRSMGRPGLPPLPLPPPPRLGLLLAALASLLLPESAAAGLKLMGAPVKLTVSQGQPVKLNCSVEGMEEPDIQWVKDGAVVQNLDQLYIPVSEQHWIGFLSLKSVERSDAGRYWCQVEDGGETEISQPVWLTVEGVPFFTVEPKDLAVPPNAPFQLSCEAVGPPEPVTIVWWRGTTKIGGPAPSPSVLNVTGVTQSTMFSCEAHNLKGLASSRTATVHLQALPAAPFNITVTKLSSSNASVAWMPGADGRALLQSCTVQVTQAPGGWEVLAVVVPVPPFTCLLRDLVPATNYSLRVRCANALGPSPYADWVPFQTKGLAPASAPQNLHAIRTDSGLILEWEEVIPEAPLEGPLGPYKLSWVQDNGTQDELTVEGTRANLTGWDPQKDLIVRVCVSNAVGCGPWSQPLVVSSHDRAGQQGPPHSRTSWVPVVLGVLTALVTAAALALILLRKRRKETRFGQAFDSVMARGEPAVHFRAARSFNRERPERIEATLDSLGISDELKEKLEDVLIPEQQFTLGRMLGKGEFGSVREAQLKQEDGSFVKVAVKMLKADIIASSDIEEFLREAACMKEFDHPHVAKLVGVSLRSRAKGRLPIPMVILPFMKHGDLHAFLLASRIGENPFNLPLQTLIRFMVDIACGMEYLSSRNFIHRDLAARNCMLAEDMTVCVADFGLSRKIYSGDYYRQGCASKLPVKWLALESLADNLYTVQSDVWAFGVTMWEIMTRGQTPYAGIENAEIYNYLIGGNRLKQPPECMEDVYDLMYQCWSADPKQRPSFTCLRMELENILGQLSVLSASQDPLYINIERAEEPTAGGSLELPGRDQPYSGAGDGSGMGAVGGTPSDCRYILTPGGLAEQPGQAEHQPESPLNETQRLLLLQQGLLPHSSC
Conditions: at 1 µM.

The target of experiment [2] is Tyrosine-protein kinase Yes (Homo sapiens) (UniProt P07947). As to conditions: at 0.1 µM.
The target is the same in experiment [3]. Conditions: at 1 µM.
In experiment [4] the target is T2, Tyrosine-protein kinase ZAP-70 (Homo sapiens) (UniProt P43403).
T2 sequence (whole entry): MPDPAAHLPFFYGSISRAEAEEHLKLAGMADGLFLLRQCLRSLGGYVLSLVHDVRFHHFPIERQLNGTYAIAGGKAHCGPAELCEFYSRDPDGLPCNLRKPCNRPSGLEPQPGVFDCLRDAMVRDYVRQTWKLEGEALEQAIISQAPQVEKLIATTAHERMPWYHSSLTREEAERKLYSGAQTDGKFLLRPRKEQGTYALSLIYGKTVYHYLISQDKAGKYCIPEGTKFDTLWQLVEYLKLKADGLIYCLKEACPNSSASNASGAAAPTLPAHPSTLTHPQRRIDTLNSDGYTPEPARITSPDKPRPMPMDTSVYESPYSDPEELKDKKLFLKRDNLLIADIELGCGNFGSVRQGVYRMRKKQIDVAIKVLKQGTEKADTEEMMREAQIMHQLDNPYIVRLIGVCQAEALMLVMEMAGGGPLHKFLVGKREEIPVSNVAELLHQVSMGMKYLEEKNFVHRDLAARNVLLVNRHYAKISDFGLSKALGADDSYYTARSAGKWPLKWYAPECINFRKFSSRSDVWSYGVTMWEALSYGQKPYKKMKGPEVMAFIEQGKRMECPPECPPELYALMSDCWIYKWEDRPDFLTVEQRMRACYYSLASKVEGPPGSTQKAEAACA
As to conditions: at 0.1 µM.

For experiment [5], the target named is T2, Tyrosine-protein kinase ZAP-70 (Homo sapiens). Conditions: at 1 µM.
Experiment [6] has as its target Serine/threonine-protein kinase B-raf (Homo sapiens) (UniProt P15056). Conditions: at 0.1 µM.
The target is the same in experiment [7]. As to conditions: at 1 µM.
Experiment [8] concerns Serine/threonine-protein kinase B-raf (Homo sapiens), P15056 [V600E]. As to conditions: at 0.1 µM.
For experiment [9] the test system is unchanged. As to conditions: at 1 µM.
For experiment [10], the target named is RAF proto-oncogene serine/threonine-protein kinase (Homo sapiens) (UniProt P04049). Conditions: at 0.1 µM.
Experiment [11] shares this target. Conditions: at 1 µM.
Experiment [12] has as its target T3, Interleukin-1 receptor-associated kinase 4 (Homo sapiens) (UniProt Q9NWZ3).
T3 sequence (whole entry): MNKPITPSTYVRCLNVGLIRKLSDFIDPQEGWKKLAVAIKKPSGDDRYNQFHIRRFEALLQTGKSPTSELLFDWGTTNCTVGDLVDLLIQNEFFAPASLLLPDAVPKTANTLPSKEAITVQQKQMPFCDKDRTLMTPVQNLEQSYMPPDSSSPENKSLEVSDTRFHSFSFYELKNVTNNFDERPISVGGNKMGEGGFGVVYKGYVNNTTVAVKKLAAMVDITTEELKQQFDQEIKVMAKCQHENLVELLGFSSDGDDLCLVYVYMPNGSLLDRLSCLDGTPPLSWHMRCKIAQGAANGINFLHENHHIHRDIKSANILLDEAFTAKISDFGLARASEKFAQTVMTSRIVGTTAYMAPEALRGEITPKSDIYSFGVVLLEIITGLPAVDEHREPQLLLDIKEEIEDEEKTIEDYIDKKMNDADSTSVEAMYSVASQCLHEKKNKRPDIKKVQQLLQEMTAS
As to conditions: at 0.1 µM.

Experiment [13] deals with T3, Interleukin-1 receptor-associated kinase 4 (Homo sapiens). Conditions: at 1 µM.
The target in experiment [14] is Leucine-rich repeat serine/threonine-protein kinase 2 (Homo sapiens) (UniProt Q5S007). As to conditions: at 0.1 µM.
Experiment [15] shares this target. As to conditions: at 1 µM.
Experiment [16] has as its system Leucine-rich repeat serine/threonine-protein kinase 2 (Homo sapiens), Q5S007 [G2019S]. As to conditions: at 0.1 µM.
Experiment [17] shares this test system. Conditions: at 1 µM.

The values that follow come from ChEMBL document CHEMBL1961873, “Compounds: GSK PKIS; Assays: Nanosyn kinase panel” (2012).

The term inhibition denotes the relative decrease from the control value, in per cent.

Sequence of Serine/threonine-protein kinase B-raf (Homo sapiens) (P15056 whole entry): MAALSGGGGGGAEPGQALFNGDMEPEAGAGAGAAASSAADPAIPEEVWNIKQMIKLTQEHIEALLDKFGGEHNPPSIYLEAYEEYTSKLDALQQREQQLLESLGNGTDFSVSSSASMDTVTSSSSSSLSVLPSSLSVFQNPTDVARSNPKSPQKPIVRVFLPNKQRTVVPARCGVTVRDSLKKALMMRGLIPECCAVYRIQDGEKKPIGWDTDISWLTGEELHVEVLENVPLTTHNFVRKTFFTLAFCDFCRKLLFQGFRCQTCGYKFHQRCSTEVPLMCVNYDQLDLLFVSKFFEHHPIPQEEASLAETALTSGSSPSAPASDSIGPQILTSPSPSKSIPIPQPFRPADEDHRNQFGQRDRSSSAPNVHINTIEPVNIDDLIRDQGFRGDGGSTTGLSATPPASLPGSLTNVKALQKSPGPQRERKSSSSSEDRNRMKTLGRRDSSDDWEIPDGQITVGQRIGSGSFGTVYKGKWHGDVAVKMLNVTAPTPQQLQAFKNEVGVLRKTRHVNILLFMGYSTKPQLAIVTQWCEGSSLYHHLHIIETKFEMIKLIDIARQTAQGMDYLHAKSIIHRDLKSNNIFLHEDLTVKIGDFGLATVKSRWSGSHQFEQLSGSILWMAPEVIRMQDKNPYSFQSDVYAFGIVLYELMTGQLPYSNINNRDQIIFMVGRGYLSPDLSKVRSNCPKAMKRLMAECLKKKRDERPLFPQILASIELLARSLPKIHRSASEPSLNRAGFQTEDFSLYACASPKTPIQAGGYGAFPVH
Sequence of RAF proto-oncogene serine/threonine-protein kinase (Homo sapiens) (P04049 whole entry): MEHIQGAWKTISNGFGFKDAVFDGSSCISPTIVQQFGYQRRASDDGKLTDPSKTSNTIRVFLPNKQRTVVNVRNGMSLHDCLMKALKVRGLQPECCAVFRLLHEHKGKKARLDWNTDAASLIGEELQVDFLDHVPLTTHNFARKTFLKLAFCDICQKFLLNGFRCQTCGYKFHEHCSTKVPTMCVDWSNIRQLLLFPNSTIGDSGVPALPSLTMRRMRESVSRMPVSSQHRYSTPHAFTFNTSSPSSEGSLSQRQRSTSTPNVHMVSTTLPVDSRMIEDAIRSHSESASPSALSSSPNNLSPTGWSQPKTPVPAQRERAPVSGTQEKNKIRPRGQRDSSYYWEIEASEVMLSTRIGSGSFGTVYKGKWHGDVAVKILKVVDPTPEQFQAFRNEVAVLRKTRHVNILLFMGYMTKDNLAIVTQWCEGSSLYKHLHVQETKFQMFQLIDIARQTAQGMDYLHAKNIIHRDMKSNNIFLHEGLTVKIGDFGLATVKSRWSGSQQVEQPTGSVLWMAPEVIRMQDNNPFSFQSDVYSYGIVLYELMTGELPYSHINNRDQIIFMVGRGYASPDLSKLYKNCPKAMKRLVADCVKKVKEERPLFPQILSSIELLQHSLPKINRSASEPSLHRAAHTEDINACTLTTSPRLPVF
Sequence of Leucine-rich repeat serine/threonine-protein kinase 2 (Homo sapiens), Q5S007 [G2019S] (Q5S007 whole entry G2019S): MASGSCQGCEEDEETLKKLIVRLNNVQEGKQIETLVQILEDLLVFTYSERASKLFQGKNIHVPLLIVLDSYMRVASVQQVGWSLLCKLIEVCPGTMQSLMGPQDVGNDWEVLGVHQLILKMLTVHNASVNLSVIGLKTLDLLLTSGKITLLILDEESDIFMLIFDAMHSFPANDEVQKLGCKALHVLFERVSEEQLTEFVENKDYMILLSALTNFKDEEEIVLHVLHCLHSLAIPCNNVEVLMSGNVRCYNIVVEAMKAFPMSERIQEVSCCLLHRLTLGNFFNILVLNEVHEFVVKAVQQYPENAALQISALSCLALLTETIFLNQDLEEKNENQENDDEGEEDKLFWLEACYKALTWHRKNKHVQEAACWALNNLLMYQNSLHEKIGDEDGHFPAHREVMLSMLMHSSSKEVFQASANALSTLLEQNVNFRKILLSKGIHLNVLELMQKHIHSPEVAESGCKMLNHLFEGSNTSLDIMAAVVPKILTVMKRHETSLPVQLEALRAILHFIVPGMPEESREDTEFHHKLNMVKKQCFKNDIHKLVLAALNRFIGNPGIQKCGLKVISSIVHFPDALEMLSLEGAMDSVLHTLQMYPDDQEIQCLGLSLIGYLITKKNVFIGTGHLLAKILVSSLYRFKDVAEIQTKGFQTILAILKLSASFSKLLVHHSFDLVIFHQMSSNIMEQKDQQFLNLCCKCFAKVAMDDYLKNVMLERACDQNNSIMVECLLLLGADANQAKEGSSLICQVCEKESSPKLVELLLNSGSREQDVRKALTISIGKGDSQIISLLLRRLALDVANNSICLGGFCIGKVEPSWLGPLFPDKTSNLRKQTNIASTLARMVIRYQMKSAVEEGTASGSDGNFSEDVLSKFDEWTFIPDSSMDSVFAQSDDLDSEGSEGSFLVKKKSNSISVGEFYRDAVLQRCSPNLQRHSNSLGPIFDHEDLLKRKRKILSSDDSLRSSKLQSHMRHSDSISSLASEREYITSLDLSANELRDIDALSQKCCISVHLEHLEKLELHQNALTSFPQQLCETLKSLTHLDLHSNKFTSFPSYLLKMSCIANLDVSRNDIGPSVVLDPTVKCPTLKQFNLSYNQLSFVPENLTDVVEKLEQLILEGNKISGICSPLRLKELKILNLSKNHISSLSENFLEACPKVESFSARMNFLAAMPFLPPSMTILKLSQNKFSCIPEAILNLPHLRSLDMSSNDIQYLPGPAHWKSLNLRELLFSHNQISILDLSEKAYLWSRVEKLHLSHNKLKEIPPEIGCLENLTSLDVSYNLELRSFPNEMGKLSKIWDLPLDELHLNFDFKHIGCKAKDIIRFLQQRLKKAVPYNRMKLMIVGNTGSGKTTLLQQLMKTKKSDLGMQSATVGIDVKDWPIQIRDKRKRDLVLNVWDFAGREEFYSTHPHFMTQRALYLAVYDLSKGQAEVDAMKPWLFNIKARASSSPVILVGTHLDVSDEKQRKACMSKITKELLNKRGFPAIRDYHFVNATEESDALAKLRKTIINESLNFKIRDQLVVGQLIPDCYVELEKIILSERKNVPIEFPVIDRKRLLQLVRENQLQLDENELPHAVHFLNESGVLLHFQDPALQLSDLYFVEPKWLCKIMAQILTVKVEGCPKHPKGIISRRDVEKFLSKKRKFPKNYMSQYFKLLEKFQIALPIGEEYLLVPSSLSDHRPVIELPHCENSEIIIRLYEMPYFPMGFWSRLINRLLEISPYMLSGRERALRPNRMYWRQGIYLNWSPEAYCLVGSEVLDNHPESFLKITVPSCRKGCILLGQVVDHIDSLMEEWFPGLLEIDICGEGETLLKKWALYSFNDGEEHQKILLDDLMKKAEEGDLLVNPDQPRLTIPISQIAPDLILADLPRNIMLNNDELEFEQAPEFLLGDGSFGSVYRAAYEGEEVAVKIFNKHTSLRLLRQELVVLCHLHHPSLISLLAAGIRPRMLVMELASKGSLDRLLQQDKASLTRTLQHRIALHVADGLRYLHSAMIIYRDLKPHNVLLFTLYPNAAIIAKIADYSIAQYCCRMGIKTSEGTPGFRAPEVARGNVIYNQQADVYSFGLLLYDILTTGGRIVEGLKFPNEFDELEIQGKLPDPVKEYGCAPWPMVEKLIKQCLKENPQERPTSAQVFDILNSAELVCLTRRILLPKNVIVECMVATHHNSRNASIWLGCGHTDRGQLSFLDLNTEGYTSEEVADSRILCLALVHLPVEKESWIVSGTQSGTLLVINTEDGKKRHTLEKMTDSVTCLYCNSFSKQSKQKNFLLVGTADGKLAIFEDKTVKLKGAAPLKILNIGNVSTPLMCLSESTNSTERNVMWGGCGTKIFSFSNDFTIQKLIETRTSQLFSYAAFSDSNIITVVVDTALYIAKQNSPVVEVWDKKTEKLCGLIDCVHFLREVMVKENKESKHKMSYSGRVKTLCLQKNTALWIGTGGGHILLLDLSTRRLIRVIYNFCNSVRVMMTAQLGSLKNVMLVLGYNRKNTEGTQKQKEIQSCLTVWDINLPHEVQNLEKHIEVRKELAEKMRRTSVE
Sequence of Tyrosine-protein kinase Yes (Homo sapiens) (P07947 2-543 limits assumed): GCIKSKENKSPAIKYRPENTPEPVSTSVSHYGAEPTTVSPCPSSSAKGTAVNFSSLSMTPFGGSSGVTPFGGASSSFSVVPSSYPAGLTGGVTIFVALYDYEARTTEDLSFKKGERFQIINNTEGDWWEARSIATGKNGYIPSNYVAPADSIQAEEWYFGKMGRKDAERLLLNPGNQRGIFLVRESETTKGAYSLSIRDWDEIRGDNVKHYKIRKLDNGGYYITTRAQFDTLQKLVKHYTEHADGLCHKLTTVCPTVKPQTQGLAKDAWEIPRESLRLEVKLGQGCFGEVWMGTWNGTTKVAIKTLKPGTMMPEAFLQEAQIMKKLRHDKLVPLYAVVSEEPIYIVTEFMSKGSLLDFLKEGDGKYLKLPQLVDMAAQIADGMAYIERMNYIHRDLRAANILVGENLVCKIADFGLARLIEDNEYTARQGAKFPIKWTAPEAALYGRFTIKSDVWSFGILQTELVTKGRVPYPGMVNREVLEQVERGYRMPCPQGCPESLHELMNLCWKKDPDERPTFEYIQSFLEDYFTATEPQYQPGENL
Sequence of Leucine-rich repeat serine/threonine-protein kinase 2 (Homo sapiens) (Q5S007 whole entry): as the sequence (Q5S007 whole entry G2019S) above, with S2019G counted along it
Sequence of Serine/threonine-protein kinase B-raf (Homo sapiens), P15056 [V600E] (P15056 whole entry V600E): as the sequence (P15056 whole entry) above, with V600E counted along it

For the compound `CCc1nn2ncccc2c1-c1ccnc(NC2CC2)n1`, the inhibition in [1] is 3.06%; in [2], 1.2%; in experiment [3] it was 6.6%; in [4], 1.02%; in [5] it was -2.31%; in experiment [6], 2.93%. Besides, the inhibition in experiment [7] is 4.97%; in experiment [8] it was 3.84%; in experiment [9], 3.79%; in [10], 0.39%; in experiment [11] it was -3.3%; in experiment [12], 1.42%. Besides, the inhibition in experiment [13] worked out at 1.5%; in experiment [14], 0.11%; in experiment [15] it was 4.02%; in experiment [16] it was 1.77%; in experiment [17], 4.72%.

For the compound `COc1cccc(-n2ncc3c(N/N=C/c4ccc(F)cc4)ncnc32)c1`, the inhibition is 9.33% in [1]; 5.87% in experiment [2]; 25.1% in experiment [3]; 2.73% in experiment [4]; 2.54% in experiment [5]; 7.43% in [6]. Besides, the inhibition was 8.16% in experiment [7]; 5.77% in experiment [8]; 7.05% in experiment [9]; 0.27% in experiment [10]; -3.94% in experiment [12]; 1.4% in experiment [13]. Moreover, the inhibition in [14] came out at 1.96%; in experiment [15], 6.79%; in [16] it was 5.09%; in [17], 8.94%.

As to `CCn1c(-c2nonc2N)nc2c(C#CC(C)(C)O)nc(OC[C@H](N)c3ccccc3)cc21`, the inhibition in experiment [1] is 1.88%; in experiment [2], 2.49%; in experiment [3] it was 7.77%; in experiment [4], 0.59%; in experiment [5], -2.5%; in [6] it was 1.18%. Also, the inhibition in experiment [7] was 5.43%; in experiment [8] it was 1.68%; in [9] it was 2.41%; in [10], -2.29%; in [11], -1.64%; in experiment [12], 1.14%. The inhibition worked out at 1.37% in experiment [13]; 7.19% in experiment [14]; 29.8% in [15]; 23.8% in [16]; 63.2% in experiment [17].

`NS(=O)(=O)c1ccc(N/N=C2\C(=O)Nc3ccc4ncccc4c32)cc1`: the inhibition was 41.9% in [1]; 9.32% in experiment [2]; 48.2% in [3]; 3.49% in experiment [4]; 18.7% in [5]; 15% in experiment [6]. The inhibition is 60.2% in experiment [7]; 14.6% in [8]; 60.8% in experiment [9]; -0.71% in experiment [10]; 2.94% in [12]; 2.77% in experiment [13]. Further, the inhibition stood at 19.4% in experiment [14], 22.2% in experiment [15], 40.4% in experiment [16] and 63.2% in [17].

As to `Fc1ccc(-c2nn3ncccc3c2-c2ccnc(Nc3ccc4c(c3)OCCO4)n2)cc1`, the inhibition is 24.8% in experiment [1]; 86.3% in [2]; 96.6% in experiment [3]; 3.1% in [4]; 3.06% in [5]; 11.6% in experiment [6]. Also, the inhibition in [7] was 25.9%; in [8], 11.6%; in [9] it was 21.5%; in [10] it was 0.23%; in [11], -0.33%; in [12], 2.79%. For the same compound, the inhibition in experiment [13] was 2.18%; in experiment [14], 3.63%; in experiment [15] it was 7.64%; in experiment [16], 2.59%; in experiment [17], 6.75%.

For the compound `CCn1c(-c2nonc2N)nc2cnc(Oc3cccc(NC(=O)c4ccc(N(C)C)cc4)c3)cc21`, the inhibition is 0.87% in [1]; 0.93% in experiment [2]; 2.45% in [3]; 1.81% in experiment [4]; 2.72% in [5]; 1.95% in [6]. The inhibition in experiment [7] was 5.71%; in [8] it was 2.62%; in [9] it was 6.32%; in [10], 0.85%; in [11], -4.15%; in experiment [12] it was 0.85%. Moreover, the inhibition in experiment [13] was 0.95%; in [14], 2.37%; in experiment [15] it was 6.56%; in [16], 5.49%; in experiment [17], 27.4%.

On to `COc1ccc2c(-c3ccnc(Nc4cccc(OC(F)(F)F)c4)n3)cnn2n1`, for which the inhibition in experiment [1] was 7.73%; in [2], 2.47%; in [3] it was 6.34%; in [4] it was 0.87%; in experiment [5] it was 3.62%; in experiment [6], 6.94%. For the same compound, the inhibition was 7.89% in experiment [7]; 5.16% in experiment [8]; 6.12% in experiment [9]; 1.54% in experiment [10]; -3.64% in experiment [12]; 2.91% in experiment [13]. Moreover, the inhibition in experiment [14] was 5.25%; in experiment [15] it was 14.5%; in [16], 8.08%; in experiment [17], 39.3%.
